# Experiments:
# Assay in all cases: DAPPL (digital affinity profiling via proximity ligation, sequencing); 10 mM Tris-HCl pH 7.5, 50 mM NaCl, 1 mM DTT, 4% glycerol, room temperature, 30 min; GST-TFs on glutathione beads, 16-mer random dsDNA library, 0.1% formaldehyde crosslink after washing; high values mean tight binding
# FLI1 = molecular target: T1, FLI1 (Homo sapiens, UniProt Q01543 1-452); settings: protein: recombinant; tags: N-terminal GST; dsDNA, one strand shown
# T1 sequence: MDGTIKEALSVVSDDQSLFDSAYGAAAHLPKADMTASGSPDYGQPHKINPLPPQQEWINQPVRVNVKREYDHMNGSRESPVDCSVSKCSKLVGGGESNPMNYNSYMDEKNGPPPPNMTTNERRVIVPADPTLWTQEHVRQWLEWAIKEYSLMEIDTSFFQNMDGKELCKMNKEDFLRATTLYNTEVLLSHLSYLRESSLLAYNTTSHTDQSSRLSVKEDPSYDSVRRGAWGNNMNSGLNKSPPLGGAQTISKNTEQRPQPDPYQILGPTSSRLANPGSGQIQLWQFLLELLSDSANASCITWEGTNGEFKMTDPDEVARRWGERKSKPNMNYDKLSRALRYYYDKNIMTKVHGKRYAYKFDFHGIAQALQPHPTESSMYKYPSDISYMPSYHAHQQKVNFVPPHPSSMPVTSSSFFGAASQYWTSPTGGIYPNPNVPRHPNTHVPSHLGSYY
# How it was run: (§1)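 GST fusions of human transcription factors were expressed in yeast and captured with glutathione beads. Once given DNA barcodes and pooled alongside a tag-only sample, they were incubated for 30 min at room temperature with 200 nmole of a random double-stranded 16-mer DNA library in Tris/NaCl/DTT/glycerol buffer, then washed, crosslinked (0.1% formaldehyde), proximity-ligated, PCR-amplified and sequenced on an Illumina NextSeq500. The binding signal of each hexamer is its read frequency for a factor divided by its frequency for the tag-only sample.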
# ELK1 = molecular target: T2, ELK1 (Homo sapiens, UniProt P19419 1-428); settings: protein: recombinant; tags: N-terminal GST; dsDNA, one strand shown
# T2 sequence: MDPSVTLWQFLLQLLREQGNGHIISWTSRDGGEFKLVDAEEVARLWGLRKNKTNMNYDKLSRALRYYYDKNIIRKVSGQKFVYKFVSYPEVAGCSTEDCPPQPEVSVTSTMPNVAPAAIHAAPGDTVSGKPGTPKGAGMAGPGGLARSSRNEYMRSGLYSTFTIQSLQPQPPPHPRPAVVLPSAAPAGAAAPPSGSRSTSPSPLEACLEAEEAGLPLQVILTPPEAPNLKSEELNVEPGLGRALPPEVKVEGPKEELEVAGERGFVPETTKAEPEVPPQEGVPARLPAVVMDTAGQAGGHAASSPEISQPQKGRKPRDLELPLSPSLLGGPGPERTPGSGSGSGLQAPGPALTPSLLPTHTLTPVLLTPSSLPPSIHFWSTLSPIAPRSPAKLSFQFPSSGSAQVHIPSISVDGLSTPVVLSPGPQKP
# How it was run: as §1
# GABPA = molecular target: T3, GABPA (Homo sapiens, UniProt Q06546 1-454); settings: protein: recombinant; tags: N-terminal GST; dsDNA, one strand shown
# T3 sequence: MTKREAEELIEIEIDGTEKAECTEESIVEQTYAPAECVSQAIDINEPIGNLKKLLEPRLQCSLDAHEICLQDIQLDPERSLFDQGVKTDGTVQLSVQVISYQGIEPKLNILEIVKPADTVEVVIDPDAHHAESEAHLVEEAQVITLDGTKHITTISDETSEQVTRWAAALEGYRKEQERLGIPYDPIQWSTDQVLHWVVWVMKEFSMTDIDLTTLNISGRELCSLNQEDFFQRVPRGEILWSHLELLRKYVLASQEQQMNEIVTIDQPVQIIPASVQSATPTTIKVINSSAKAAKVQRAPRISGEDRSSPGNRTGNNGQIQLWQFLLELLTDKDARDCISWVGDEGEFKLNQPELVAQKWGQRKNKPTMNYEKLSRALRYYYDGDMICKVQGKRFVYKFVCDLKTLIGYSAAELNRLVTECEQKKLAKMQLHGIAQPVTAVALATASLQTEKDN
# How it was run: as §1
# ERG = molecular target: T4, ERG (Homo sapiens, UniProt P11308 1-479); settings: protein: recombinant; tags: N-terminal GST; dsDNA, one strand shown
# T4 sequence: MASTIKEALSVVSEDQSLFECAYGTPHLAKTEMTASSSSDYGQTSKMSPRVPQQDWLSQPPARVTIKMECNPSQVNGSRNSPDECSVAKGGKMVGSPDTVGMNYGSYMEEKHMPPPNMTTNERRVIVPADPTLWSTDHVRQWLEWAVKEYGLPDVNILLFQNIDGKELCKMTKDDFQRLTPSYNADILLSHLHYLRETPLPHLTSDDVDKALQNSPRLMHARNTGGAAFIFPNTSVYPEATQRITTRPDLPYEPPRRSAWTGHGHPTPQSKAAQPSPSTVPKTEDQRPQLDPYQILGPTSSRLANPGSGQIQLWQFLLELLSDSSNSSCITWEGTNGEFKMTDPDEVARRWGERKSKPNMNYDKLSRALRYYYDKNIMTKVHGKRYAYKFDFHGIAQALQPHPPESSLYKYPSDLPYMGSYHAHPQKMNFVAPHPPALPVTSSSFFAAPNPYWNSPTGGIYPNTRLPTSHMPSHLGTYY
# How it was run: as §1
# ELF1 = ELF1 (Homo sapiens, UniProt P32519 1-619); settings: protein: recombinant; tags: N-terminal GST; dsDNA, one strand shown
# Chain of ELF1 (P32519 whole entry): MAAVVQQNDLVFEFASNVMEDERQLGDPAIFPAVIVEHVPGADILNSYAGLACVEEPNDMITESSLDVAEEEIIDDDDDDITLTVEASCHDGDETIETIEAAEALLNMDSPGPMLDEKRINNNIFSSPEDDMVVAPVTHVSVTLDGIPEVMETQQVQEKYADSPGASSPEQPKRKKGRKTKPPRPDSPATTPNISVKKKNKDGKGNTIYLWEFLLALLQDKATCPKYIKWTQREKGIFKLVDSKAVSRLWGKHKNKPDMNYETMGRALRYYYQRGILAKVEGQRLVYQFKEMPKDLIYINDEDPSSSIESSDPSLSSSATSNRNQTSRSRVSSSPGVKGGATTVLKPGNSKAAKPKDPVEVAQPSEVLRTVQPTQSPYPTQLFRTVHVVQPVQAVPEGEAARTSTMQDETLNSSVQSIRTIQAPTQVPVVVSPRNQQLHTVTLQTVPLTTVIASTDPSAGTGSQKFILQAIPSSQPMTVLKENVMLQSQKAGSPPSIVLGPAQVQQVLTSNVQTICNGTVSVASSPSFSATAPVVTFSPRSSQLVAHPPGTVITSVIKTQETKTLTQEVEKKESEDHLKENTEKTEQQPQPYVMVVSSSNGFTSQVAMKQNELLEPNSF
# How it was run: as §1
# EHF = molecular target: T5, EHF (Homo sapiens, UniProt Q9NZC4 1-300); settings: protein: recombinant; tags: N-terminal GST; dsDNA, one strand shown
# T5 sequence: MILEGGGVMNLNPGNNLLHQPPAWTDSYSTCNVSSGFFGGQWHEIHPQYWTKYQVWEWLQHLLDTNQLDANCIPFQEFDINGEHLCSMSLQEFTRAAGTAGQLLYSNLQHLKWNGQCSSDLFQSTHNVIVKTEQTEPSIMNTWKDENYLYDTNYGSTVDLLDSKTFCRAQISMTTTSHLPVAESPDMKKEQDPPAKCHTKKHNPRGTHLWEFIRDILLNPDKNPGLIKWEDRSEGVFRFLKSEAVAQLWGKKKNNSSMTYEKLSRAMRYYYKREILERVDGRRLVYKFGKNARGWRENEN
# How it was run: as §1
# SPI1 = SPI1 (Homo sapiens, UniProt P17947 1-270); settings: protein: recombinant; tags: N-terminal GST; dsDNA, one strand shown
# How it was run: as §1
# SPIB = SPIB (Homo sapiens, UniProt Q01892 1-262); settings: protein: recombinant; tags: N-terminal GST; dsDNA, one strand shown
# Chain of SPIB (Q01892 whole entry): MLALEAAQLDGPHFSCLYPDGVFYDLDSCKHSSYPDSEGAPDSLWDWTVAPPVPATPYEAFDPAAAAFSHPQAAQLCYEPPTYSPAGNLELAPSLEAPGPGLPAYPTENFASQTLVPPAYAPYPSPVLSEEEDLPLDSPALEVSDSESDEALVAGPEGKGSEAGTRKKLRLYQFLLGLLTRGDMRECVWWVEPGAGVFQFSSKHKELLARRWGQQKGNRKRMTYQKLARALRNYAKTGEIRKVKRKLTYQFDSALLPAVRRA
# How it was run: as §1
# ELK3 = molecular target: T6, ELK3 (Homo sapiens, UniProt P41970 1-407); settings: protein: recombinant; tags: N-terminal GST; dsDNA, one strand shown
# T6 sequence: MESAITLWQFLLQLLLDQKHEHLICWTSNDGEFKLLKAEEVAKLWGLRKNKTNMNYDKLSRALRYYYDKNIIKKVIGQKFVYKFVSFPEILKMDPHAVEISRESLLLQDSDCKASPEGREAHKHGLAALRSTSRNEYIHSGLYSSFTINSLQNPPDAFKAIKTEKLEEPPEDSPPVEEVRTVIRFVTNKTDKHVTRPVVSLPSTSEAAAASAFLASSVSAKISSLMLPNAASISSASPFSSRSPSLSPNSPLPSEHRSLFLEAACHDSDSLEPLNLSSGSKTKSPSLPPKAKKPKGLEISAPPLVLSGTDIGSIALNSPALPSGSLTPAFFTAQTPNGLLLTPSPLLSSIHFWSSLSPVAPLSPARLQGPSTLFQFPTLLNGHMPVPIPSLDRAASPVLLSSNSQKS
# How it was run: as §1
# FEV = molecular target: T7, FEV (Homo sapiens, UniProt Q99581 1-238); settings: protein: recombinant; tags: N-terminal GST; dsDNA, one strand shown
# T7 sequence: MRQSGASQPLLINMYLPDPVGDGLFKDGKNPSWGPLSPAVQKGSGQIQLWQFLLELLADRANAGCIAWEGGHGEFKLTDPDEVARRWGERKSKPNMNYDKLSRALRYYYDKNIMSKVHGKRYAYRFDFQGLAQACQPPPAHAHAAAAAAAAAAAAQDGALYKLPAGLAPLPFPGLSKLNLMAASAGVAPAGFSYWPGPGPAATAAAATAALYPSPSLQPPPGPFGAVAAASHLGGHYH
# How it was run: as §1
# ETV5 = ETV5 (Homo sapiens, UniProt P41161 1-510); settings: protein: recombinant; tags: N-terminal GST; dsDNA, one strand shown
# Chain of ETV5 (P41161 whole entry): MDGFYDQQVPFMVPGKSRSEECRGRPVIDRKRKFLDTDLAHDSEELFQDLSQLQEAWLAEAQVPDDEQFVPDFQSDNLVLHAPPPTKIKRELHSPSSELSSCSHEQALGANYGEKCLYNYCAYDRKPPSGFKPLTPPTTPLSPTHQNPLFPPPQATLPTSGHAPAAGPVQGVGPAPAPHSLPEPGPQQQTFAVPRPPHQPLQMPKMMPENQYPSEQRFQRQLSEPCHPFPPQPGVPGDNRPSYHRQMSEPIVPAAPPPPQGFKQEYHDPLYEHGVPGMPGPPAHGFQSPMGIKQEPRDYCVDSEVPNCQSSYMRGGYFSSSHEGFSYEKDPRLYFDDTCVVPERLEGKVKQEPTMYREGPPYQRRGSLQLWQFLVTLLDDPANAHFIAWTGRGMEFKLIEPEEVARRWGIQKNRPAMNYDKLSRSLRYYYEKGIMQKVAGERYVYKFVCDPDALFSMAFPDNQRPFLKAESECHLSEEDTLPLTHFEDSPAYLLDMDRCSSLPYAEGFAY
# How it was run: as §1
# HSF1 = HSF1 (Homo sapiens, UniProt Q00613 1-529); settings: protein: recombinant; tags: N-terminal GST; chain copies: 3; dsDNA, one strand shown
# Chain of HSF1 (Q00613 whole entry): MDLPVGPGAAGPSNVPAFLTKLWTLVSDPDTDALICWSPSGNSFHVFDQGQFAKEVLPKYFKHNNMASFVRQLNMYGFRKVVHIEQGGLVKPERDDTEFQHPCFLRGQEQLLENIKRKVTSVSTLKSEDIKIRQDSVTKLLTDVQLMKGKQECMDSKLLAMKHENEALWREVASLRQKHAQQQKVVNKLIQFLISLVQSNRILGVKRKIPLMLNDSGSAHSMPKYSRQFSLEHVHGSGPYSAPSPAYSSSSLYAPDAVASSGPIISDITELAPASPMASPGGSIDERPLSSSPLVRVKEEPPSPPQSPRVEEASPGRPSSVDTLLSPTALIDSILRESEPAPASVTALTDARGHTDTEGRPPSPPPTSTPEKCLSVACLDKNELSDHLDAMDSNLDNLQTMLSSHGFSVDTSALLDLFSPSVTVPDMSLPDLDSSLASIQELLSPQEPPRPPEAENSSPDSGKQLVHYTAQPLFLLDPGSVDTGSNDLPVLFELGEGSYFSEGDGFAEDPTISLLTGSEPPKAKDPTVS
# How it was run: as §1
# SPIC = molecular target: T8, SPIC (Homo sapiens, UniProt Q8N5J4 1-248); settings: protein: recombinant; tags: N-terminal GST; dsDNA, one strand shown
# T8 sequence: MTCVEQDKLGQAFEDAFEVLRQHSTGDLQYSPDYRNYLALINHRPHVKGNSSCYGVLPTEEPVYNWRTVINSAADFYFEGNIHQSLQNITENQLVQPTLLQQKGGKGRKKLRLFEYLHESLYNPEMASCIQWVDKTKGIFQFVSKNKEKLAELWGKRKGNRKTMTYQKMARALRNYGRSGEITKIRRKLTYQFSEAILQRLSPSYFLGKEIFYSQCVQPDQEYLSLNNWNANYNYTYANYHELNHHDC
# How it was run: as §1
# ELF4 = ELF4 (Homo sapiens, UniProt Q99607 1-663); settings: protein: recombinant; tags: N-terminal GST; dsDNA, one strand shown
# Chain of ELF4 (Q99607 whole entry): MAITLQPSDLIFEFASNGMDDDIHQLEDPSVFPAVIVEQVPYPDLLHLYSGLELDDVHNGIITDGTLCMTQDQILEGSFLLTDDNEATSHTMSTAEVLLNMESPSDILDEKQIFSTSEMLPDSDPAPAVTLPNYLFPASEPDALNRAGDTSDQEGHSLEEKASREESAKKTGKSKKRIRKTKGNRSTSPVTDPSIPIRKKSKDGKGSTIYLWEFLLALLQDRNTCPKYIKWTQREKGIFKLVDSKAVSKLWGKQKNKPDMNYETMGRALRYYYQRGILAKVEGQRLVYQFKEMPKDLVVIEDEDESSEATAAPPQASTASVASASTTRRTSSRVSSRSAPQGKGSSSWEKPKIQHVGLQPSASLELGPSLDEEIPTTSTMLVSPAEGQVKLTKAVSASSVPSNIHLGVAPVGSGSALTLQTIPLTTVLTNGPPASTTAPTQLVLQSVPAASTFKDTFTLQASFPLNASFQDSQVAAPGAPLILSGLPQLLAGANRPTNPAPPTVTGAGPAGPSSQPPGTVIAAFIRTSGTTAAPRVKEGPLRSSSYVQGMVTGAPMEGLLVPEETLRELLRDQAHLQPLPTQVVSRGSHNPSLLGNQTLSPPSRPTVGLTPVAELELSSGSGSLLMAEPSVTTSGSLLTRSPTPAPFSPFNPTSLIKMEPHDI
# How it was run: as §1
# ELK4 = molecular target: T9, ELK4 (Homo sapiens, UniProt P28324-2 1-405); settings: protein: recombinant; tags: N-terminal GST; dsDNA, one strand shown
# T9 sequence: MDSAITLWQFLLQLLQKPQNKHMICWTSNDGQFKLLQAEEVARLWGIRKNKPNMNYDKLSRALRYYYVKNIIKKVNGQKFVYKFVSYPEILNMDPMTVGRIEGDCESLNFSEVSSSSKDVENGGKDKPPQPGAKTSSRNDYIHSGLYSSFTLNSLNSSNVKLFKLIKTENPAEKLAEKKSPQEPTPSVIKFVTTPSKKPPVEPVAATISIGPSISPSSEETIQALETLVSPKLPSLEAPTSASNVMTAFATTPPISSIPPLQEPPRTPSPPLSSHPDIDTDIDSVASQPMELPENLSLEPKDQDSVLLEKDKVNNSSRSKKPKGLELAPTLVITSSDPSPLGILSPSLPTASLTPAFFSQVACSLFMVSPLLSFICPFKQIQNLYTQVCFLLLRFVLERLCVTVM
# How it was run: as §1
# ETV2 = molecular target: T10, ETV2 (Homo sapiens, UniProt O00321 1-342); settings: protein: recombinant; tags: N-terminal GST; dsDNA, one strand shown
# T10 sequence: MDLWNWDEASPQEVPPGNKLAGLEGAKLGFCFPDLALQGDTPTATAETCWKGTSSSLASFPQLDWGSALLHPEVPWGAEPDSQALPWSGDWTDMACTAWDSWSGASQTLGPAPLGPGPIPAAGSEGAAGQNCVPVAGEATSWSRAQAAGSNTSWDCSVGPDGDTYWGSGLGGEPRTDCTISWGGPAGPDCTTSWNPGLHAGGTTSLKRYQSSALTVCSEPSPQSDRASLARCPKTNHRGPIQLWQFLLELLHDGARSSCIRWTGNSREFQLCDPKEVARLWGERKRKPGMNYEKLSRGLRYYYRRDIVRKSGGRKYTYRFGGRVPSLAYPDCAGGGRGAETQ
# How it was run: as §1
# ELF3 = molecular target: T11, ELF3 (Homo sapiens, UniProt P78545 1-371); settings: protein: recombinant; tags: N-terminal GST; dsDNA, one strand shown
# T11 sequence: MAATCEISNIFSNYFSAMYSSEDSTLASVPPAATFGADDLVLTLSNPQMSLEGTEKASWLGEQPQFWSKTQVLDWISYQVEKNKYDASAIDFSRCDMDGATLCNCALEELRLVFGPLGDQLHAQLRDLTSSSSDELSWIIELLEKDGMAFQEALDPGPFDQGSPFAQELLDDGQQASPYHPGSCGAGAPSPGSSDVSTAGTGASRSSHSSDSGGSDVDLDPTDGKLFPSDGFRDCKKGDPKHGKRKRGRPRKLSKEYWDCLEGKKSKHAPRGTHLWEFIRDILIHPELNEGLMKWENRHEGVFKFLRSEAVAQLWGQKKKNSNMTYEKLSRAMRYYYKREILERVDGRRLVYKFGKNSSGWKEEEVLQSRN
# How it was run: as §1
# CRX = CRX (Homo sapiens, UniProt O43186 1-299); settings: protein: recombinant; tags: N-terminal GST; dsDNA, one strand shown
# Chain of CRX (O43186 whole entry): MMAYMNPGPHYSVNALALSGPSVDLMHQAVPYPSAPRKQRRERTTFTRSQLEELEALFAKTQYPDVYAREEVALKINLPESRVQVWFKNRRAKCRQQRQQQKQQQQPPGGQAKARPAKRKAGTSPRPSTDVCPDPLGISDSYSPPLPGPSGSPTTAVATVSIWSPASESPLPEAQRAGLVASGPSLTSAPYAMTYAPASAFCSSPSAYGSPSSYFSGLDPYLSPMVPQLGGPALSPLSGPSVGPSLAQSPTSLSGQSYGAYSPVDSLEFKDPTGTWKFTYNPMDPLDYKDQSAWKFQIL
# How it was run: as §1
# ETV1 = ETV1 (Homo sapiens, UniProt P50549 1-477); settings: protein: recombinant; tags: N-terminal GST; dsDNA, one strand shown
# Chain of ETV1 (P50549 whole entry): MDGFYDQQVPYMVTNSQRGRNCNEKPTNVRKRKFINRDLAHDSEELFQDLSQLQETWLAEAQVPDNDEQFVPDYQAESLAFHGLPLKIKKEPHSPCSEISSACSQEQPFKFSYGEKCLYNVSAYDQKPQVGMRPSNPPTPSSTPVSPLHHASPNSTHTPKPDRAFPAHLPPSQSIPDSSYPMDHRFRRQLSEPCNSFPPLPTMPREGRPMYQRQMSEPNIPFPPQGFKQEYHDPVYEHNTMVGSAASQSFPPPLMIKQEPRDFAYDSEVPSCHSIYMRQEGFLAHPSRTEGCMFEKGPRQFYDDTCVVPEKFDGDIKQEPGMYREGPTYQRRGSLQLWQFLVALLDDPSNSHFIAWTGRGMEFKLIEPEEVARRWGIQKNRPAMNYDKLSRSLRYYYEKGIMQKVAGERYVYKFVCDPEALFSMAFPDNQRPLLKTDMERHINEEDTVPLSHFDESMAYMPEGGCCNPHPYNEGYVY
# How it was run: as §1
sequence,measurement,setting,value
AATTAG,binding signal,FLI1,"1.18 fold enrichment (6-mer frequency, TF over GST control)"
same,binding signal,ELK1,"1.09 fold enrichment (6-mer frequency, TF over GST control)"
same,binding signal,GABPA,"1.13 fold enrichment (6-mer frequency, TF over GST control)"
same,binding signal,ERG,"1.11 fold enrichment (6-mer frequency, TF over GST control)"
same,binding signal,ELF1,"1.12 fold enrichment (6-mer frequency, TF over GST control)"
same,binding signal,EHF,"1.06 fold enrichment (6-mer frequency, TF over GST control)"
same,binding signal,SPI1,"1.1 fold enrichment (6-mer frequency, TF over GST control)"
same,binding signal,SPIB,"1.11 fold enrichment (6-mer frequency, TF over GST control)"
same,binding signal,ELK3,"1.09 fold enrichment (6-mer frequency, TF over GST control)"
same,binding signal,FEV,"1.07 fold enrichment (6-mer frequency, TF over GST control)"
same,binding signal,ETV5,"1.12 fold enrichment (6-mer frequency, TF over GST control)"
same,binding signal,HSF1,"1.39 fold enrichment (6-mer frequency, TF over GST control)"
same,binding signal,SPIC,"1.08 fold enrichment (6-mer frequency, TF over GST control)"
same,binding signal,ELF4,"1.15 fold enrichment (6-mer frequency, TF over GST control)"
same,binding signal,ELK4,"1.14 fold enrichment (6-mer frequency, TF over GST control)"
same,binding signal,ETV2,"1.12 fold enrichment (6-mer frequency, TF over GST control)"
same,binding signal,ELF3,"1.13 fold enrichment (6-mer frequency, TF over GST control)"
same,binding signal,CRX,"1.69 fold enrichment (6-mer frequency, TF over GST control)"
same,binding signal,ETV1,"1.14 fold enrichment (6-mer frequency, TF over GST control)"

# From publication PMC7862700, “An all-to-all approach to the identification of sequence-specific readers for epigenetic DNA modifications on cytosine”
